Measurements published in PubChem BioAssay (NCI).
This is part of a sample that, as a whole, favours compounds with a hit. Of some 79,000 tested, about 15% had one in any assay. The source made the active and inactive calls. No stated cut-off is given here; in the data, active means growth inhibition above about 70%; inactive means the rest.

Legend:
[1] = NCI Yeast Anticancer Drug Screen. Data for the rad52 strain (AID 147);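 further: 0% = growth of vehicle-treated control cultures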; details: S. cerevisiae rad52 mutant growth inhibition, hits give high values
Procedure, shortened: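 Yeast strain carrying a DNA damage repair alteration was exposed to test compounds. Growth inhibition was measured relative to vehicle-treated controls.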

[2] = NCI Yeast Anticancer Drug Screen. Data for the wt1 strain (AID 149);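 further: 0% = growth of vehicle-treated wt1 cultures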; details: S. cerevisiae wt1 strain (SPY 50644) growth inhibition, hits give high values
Procedure, shortened: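 wt1 strain grown with compound or vehicle; inhibition taken from the growth difference.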

[3] = NCI Yeast Anticancer Drug Screen. Data for the rad50EPP+ strain (AID 151);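 further: 0% = growth of vehicle-treated control cultures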; details: S. cerevisiae rad50 mutant strain, hits give high values
Procedure, shortened: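 Yeast strain carrying rad50 alteration (rad50EPP+) exposed to compounds; growth inhibition measured relative to vehicle-treated controls.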

[4] = NCI Yeast Anticancer Drug Screen. Data for the mgt1 strain (AID 153); details: S. cerevisiae mgt1 mutant growth inhibition, hits give high values
Procedure, shortened: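 Yeast mgt1 strain (DNA repair/cell-cycle alteration panel) exposed to compounds; growth inhibition measured relative to vehicle-treated controls.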

[5] = NCI Yeast Anticancer Drug Screen. Data for the rad50 strain (AID 155);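 further: 0% = growth of vehicle-only cultures of the same strain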; details: S. cerevisiae rad50 strain growth inhibition, hits give high values
Procedure, shortened: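 DNA repair mutant yeast, compound exposure, growth read-out; inhibition is taken relative to vehicle.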

[6] = NCI Yeast Anticancer Drug Screen. Data for the mec2-1 strain (AID 157); details: S. cerevisiae mec2-1 strain, hits give high values
Procedure, shortened: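 mec2-1 yeast strain, carrying an alteration in DNA damage repair or cell cycle control, was exposed to compounds; growth inhibition was measured relative to vehicle-treated controls.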

[7] = NCI Yeast Anticancer Drug Screen. Data for the rad14 strain (AID 159);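 further: 0% = growth of vehicle-treated control cultures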; details: S. cerevisiae rad14 strain growth inhibition, hits give high values
Procedure, shortened: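 DNA repair-defective yeast, compound-exposed; % growth inhibition derived by comparison with vehicle-treated controls.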

[8] = NCI Yeast Anticancer Drug Screen. Data for the sgs1 mgt1 strain (AID 161);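 further: 0% = growth of cultures given vehicle only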; details: S. cerevisiae sgs1 mgt1 strain, hits give high values
Procedure, shortened: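 Compounds are added to genetically altered yeast, and growth is compared with cultures given vehicle alone to give percent inhibition.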

[9] = NCI Yeast Anticancer Drug Screen. Data for the CLN2oe strain (AID 163);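 further: 0% = growth of vehicle-only control cultures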; details: S. cerevisiae CLN2oe strain, hits give high values
Procedure, shortened: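 Yeast cells carrying a defined cell-cycle control alteration were exposed to test compounds. Growth inhibition was scored against vehicle-treated control cultures.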

[10] = NCI Yeast Anticancer Drug Screen. Data for the cln2 rad14 strain (AID 165);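 further: 0% = growth equal to vehicle treated cultures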; details: S. cerevisiae cln2 rad14 strain, hits give high values
Procedure, shortened: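 Yeast carrying cln2 and rad14 alterations (cell cycle control and DNA damage repair) were exposed to compounds. Growth inhibition was measured against vehicle-treated controls.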

[11] = NCI Yeast Anticancer Drug Screen. Data for the bub3 strain (AID 167); details: S. cerevisiae bub3 mutant strain, hits give high values
Procedure, shortened: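 In this screen, a yeast mutant lacking normal mitotic checkpoint function is challenged with compound. Relative growth versus vehicle gives the inhibition value.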

[12] = NCI Yeast Anticancer Drug Screen. Data for the wt2 strain (AID 169);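 further: 0% = growth of vehicle-treated yeast cultures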; details: S. cerevisiae wt2 strain growth inhibition, hits give high values
Procedure, shortened: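 Yeast cells were exposed to test compounds, and growth inhibition was measured relative to vehicle-treated controls.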

[13] = NCI Yeast Anticancer Drug Screen. Data for the mlh1 strain (AID 171);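 further: 0% = growth of vehicle-treated control cultures of the same strain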; details: S. cerevisiae mlh1 strain growth inhibition, hits give high values
Procedure, shortened: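 Yeast carrying a defined genetic alteration in DNA damage repair or cell cycle control were exposed to test compounds. Growth inhibition was measured relative to vehicle-treated controls.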

[14] = NCI Yeast Anticancer Drug Screen. Data for the sgs1 strain (AID 173);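 further: 0% = growth of vehicle-only control cultures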; details: S. cerevisiae sgs1 mutant, hits give high values
Procedure, shortened: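 Yeast mutant strains carrying defined defects in DNA damage repair or cell cycle control were exposed to test compounds. Growth inhibition was scored against vehicle-treated controls.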

[15] = NCI Yeast Anticancer Drug Screen. Data for the mlh1 rad18 strain (AID 175); details: S. cerevisiae mlh1 rad18 strain growth inhibition, hits give high values
Procedure, shortened: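 Growth inhibition of the yeast strain was measured after compound exposure and expressed relative to vehicle-treated controls. The strain carries defined defects in DNA damage repair.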

[16] = NCI Yeast Anticancer Drug Screen. Data for the rad18 strain (AID 177); details: S. cerevisiae rad18 mutant growth inhibition, hits give high values
Procedure, shortened: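 Yeast carrying a defined DNA damage repair alteration were exposed to compounds. Growth inhibition was expressed relative to vehicle-treated controls.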

[17] = at 5.0 µM (retest, dose inferred, filed as 0.5)
[18] = at 50.0 µM (retest, dose inferred, filed as 5.0)

Measured: growth inhibition

CCOC(=O)/C(=C/c1cccc(Cl)c1)N(CC)CC
active: [1]; at 100.0 µM 96% | [2]; at 100.0 µM 96% | [4]; at 100.0 µM 93% | [5]; [18] 75% | [5]; at 50.0 µM 77.4% | [5]; at 100.0 µM 95% | [6]; [18] 86% | [6]; at 50.0 µM 78.5% | [6]; at 100.0 µM 95% | [7]; at 100.0 µM 93% | [8]; [18] 90% | [8]; at 50.0 µM 83% | [9]; at 100.0 µM 96% | [10]; [18] 94% | [10]; at 50.0 µM 87.5% | [11]; [18] 90% | [11]; at 50.0 µM 83.5% | [11]; at 100.0 µM 96% | [12]; at 100.0 µM 97% | [13]; at 100.0 µM 91% | [14]; at 100.0 µM 96% | [15]; [18] 83% | [15]; at 50.0 µM 78.2% | [16]; at 100.0 µM 95%
inactive: [1]; at 1.2 µM 10% | [1]; at 3.7 µM 13% | [1]; at 11.0 µM 12% | [1]; at 33.0 µM 49% | [2]; at 1.2 µM 8% | [2]; at 3.7 µM 13% | [2]; at 11.0 µM 22% | [2]; at 33.0 µM 43% | [3]; at 1.2 µM 37% | [3]; at 3.7 µM 29% | [3]; at 11.0 µM 34% | [3]; at 33.0 µM 45% | [3]; at 100.0 µM 57% | [4]; at 1.2 µM 8% | [4]; at 3.7 µM 9% | [4]; at 11.0 µM 27% | [4]; at 33.0 µM 51% | [5]; at 1.2 µM -1% | [5]; at 3.7 µM 5% | [5]; [17] 17% | [5]; at 11.0 µM 6% | [5]; at 33.0 µM 39% | [6]; at 1.2 µM 6% | [6]; at 3.7 µM 2% | [6]; [17] -22% | [6]; at 11.0 µM 7% | [6]; at 33.0 µM 46% | [7]; at 1.2 µM -12% | [7]; at 3.7 µM 10% | [7]; at 11.0 µM 12% | [7]; at 33.0 µM 46% | [8]; [17] 10% | [9]; at 1.2 µM 8% | [9]; at 3.7 µM -9% | [9]; at 11.0 µM 20% | [9]; at 33.0 µM 45% | [10]; [17] 43% | [11]; at 1.2 µM 30% | [11]; at 3.7 µM 18% | [11]; [17] 17% | [11]; at 11.0 µM 24% | [11]; at 33.0 µM 55% | [12]; at 1.2 µM 5% | [12]; at 3.7 µM 11% | [12]; at 11.0 µM 13% | [12]; at 33.0 µM 40% | [13]; at 1.2 µM 18% | [13]; at 3.7 µM 13% | [13]; at 11.0 µM 7% | [13]; at 33.0 µM 48% | [14]; at 1.2 µM 26% | [14]; at 3.7 µM 30% | [14]; at 11.0 µM 41% | [14]; at 33.0 µM 62% | [15]; [17] -9% | [16]; at 1.2 µM 13% | [16]; at 3.7 µM 14% | [16]; at 11.0 µM 17% | [16]; at 33.0 µM 35%

CCCCCCCCCC(=O)N(CCC)CCC
active: [1]; at 100.0 µM 96% | [2]; at 33.0 µM 79% | [2]; at 100.0 µM 98% | [3]; at 100.0 µM 77% | [4]; at 100.0 µM 96% | [5]; [17] 97% | [5]; [18] 96% | [5]; at 50.0 µM 90.9% | [5]; at 100.0 µM 97% | [6]; [17] 97% | [6]; at 33.0 µM 73% | [6]; [18] 98% | [6]; at 50.0 µM 93.3% | [6]; at 100.0 µM 97% | [7]; at 100.0 µM 97% | [8]; at 50.0 µM 92.9% | [9]; at 100.0 µM 98% | [10]; at 50.0 µM 91.1% | [11]; [18] 73% | [11]; at 50.0 µM 92% | [11]; at 100.0 µM 97% | [12]; at 100.0 µM 97% | [13]; at 100.0 µM 96% | [14]; at 33.0 µM 73% | [14]; at 100.0 µM 98% | [15]; [17] 99% | [15]; [18] 99% | [15]; at 50.0 µM 90.3% | [16]; at 100.0 µM 98%
inactive: [1]; at 1.2 µM -11% | [1]; at 3.7 µM -15% | [1]; at 11.0 µM -19% | [1]; at 33.0 µM 42% | [2]; at 1.2 µM -10% | [2]; at 3.7 µM -10% | [2]; at 11.0 µM -17% | [3]; at 1.2 µM 1% | [3]; at 3.7 µM 9% | [3]; at 11.0 µM 11% | [3]; at 33.0 µM 43% | [4]; at 1.2 µM -14% | [4]; at 3.7 µM -20% | [4]; at 11.0 µM -25% | [4]; at 33.0 µM 0% | [5]; at 1.2 µM 2% | [5]; at 3.7 µM -8% | [5]; at 11.0 µM -2% | [5]; at 33.0 µM 48% | [6]; at 1.2 µM -4% | [6]; at 3.7 µM 1% | [6]; at 11.0 µM -15% | [7]; at 1.2 µM -9% | [7]; at 3.7 µM -6% | [7]; at 11.0 µM -15% | [7]; at 33.0 µM 29% | [8]; [17] -38% | [8]; [18] 56% | [9]; at 1.2 µM 3% | [9]; at 3.7 µM -2% | [9]; at 11.0 µM 0% | [9]; at 33.0 µM 45% | [10]; [17] 48% | [10]; [18] 65% | [11]; at 1.2 µM -29% | [11]; at 3.7 µM -27% | [11]; [17] -7% | [11]; at 11.0 µM -37% | [11]; at 33.0 µM 67% | [12]; at 1.2 µM -5% | [12]; at 3.7 µM -2% | [12]; at 11.0 µM -10% | [12]; at 33.0 µM 49% | [13]; at 1.2 µM 2% | [13]; at 3.7 µM -15% | [13]; at 11.0 µM -13% | [13]; at 33.0 µM 41% | [14]; at 1.2 µM -4% | [14]; at 3.7 µM -9% | [14]; at 11.0 µM -17% | [16]; at 1.2 µM 15% | [16]; at 3.7 µM 21% | [16]; at 11.0 µM 15% | [16]; at 33.0 µM 68%
